Screening data: PubChem BioAssay, several laboratories
Hits are enriched below; roughly 2.9% of the tested compounds scored in any of these assays.
HSF1 inh: HSF1 inhibition; NIH3T3-HGL HSE-luciferase, MG132-induced, luminescence 8 h; active compounds read low; activity change, negative = inhibition, % at 7.5 µM (by protocol); 300,000 compounds, 0.77% hits; AID 2098;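 active means more than half of replicate wells show activity change below -50%, luminescence cut by over half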;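 further: luciferase reports HSF-1 transcriptional activity via heat shock element; 0% = median of DMSO wells and -100% = zero luminescence signal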
S1P4 ag: human S1P4 receptor agonism; activation, % at 4.98 µM; AID 1509; S1P4-expressing cell line, agonist reporter assay; O95977; 220,000 compounds, 0.35% hits; in the data active means activation above about 11%;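 further: 0% = DMSO vehicle and 100% = reference agonist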
Target sequence (O95977 whole entry, looked up): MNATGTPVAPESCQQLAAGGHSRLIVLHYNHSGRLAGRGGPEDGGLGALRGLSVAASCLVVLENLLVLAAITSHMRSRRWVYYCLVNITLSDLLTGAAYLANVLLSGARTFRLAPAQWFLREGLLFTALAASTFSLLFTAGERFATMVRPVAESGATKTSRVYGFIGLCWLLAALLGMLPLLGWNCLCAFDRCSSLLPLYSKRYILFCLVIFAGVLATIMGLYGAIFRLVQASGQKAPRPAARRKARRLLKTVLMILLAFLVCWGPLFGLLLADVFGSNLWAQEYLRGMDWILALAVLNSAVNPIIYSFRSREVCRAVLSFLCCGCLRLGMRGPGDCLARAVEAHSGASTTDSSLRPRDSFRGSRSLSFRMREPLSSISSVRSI
S1P3 antagonist: antagonists of human S1P3 receptor. AID 485. 170,000 compounds, 0.27% hits. Q99500. CHO S1P3 NFAT-BLA reporter, FRET fluorescence, antagonist mode. inhibition, % at 4.98 µM;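 active means inhibition above the plate cutoff, the mean inhibition of test wells on that plate plus 3 SD, cut at about 28% in these data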;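 further: cells challenged with S1P at its EC80 of 0.8 µM; blue over green emission ratio from cleaved BLA substrate after 4 h stimulation; 0% = S1P-stimulated wells and 100% = unstimulated DMSO-only wells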
S1P4 antag: antagonists of human S1P4 receptor; O95977; S1P4-expressing cells, antagonist mode, reporter read-out; inhibition, % at 4.98 µM; 220,000 compounds, 0.26% hits; in the data active means inhibition above about 29%;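 further: 0% = wells stimulated with agonist and 100% = vehicle wells without agonist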
Hsp70 activator: switches on Hsp70 transcription; HeLa Hsp70 promoter luciferase reporter, luminescence; scaled: vehicle 0, proteasome-inhibitor control 100%; activation, % at 10 µM; 200,000 compounds, 0.04% hits; AID 1203;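 active means activation above the mean across all tested compounds plus 3 SD, cutoff set per campaign, cut at about 5.5% in these data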;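 further: 100% = MG132 at 30 µM as the positive control and 0% = DMSO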
HSF-1 act: increases HSF-1 driven luciferase reporter signal | NIH3T3-HGL HSF-1 luciferase reporter, MG132, 8 h; 100% = twice DMSO control signal | activation, % at 9 µM | 300,000 compounds, 1.7% hits;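 active means mean replicate activation of at least 50% with a set share of replicates each reaching 50%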;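 further: 0% = median of the neutral control wells and 100% = twice that signal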
Numbers without * were called inactive.

Screening CC(Oc1ccccc1)C(=O)N=C1SC2CS(=O)(=O)CC2N1Cc1ccccc1 (stereo not given) returned HSF1 inh 4 and HSF-1 act 37.
For COc1ccccc1C(=O)NC(=S)Nc1cccnc1Cl the results were HSF1 inh -22 and HSF-1 act -28.
Cc1ccc(C(=O)NC(=S)Nc2cccnc2Cl)cc1 was read as HSF1 inh 33 and HSF-1 act 65*.
`N/C(=N\OC(=O)c1ccc2ccccc2c1)c1ccccn1` gave HSF1 inh -85*, S1P4 ag 2, S1P3 antagonist -20, S1P4 antag -8, Hsp70 activator 0 and HSF-1 act -89.
`O=C1C(=C2SCCCS2)CC/C1=C\c1ccc(F)cc1` gave HSF1 inh -75*, S1P4 ag -2, S1P4 antag -6, Hsp70 activator 0 and HSF-1 act -78.
Cc1cc(Cl)ccc1C(=O)C1CCCN(C(=O)c2cnsn2)C1 (stereo not given) was read as HSF1 inh 16, S1P4 ag 1, S1P3 antagonist 8, S1P4 antag -18, Hsp70 activator 0 and HSF-1 act 51*.
For Cc1ccc(O)c(NC(=O)C2CCCN2C(=O)OCc2ccccc2)c1 (stereo not given) the results were HSF1 inh -5 and HSF-1 act -3.
`O=[N+]([O-])c1cccc(-c2nnc(-c3ccc4c(c3)OCO4)o2)c1` gave HSF1 inh 6, S1P4 ag 1, S1P3 antagonist -1, S1P4 antag -16, Hsp70 activator 0 and HSF-1 act -7.
Screening CCOc1ccc(-c2cn(-c3ccc(OC)cc3)c(SC)n2)cc1 returned HSF1 inh 38, S1P4 ag 0, S1P3 antagonist -1, S1P4 antag -8, Hsp70 activator 0 and HSF-1 act 62*.
Screening COc1ccc(C2=NOC(CN3C(=O)c4ccccc4S3(=O)=O)C2)cc1 (stereo not given) returned HSF1 inh 40, S1P4 ag 1, S1P3 antagonist -23, S1P4 antag 2, Hsp70 activator 1 and HSF-1 act 72*.
`O=c1c(S(=O)(=O)c2ccc(Cl)cc2)cn(Cc2cccc(F)c2)c2ccc(F)cc12` gave HSF1 inh 14, S1P4 ag 1, S1P3 antagonist -16, S1P4 antag 7, Hsp70 activator 0 and HSF-1 act 14.
COc1ccc(OC)c(Nc2nc3ccc(C)cc3n3cnnc23)c1 was read as HSF1 inh 19 and HSF-1 act 74*.
For COc1ccccc1C(O)(C(=O)N(NC(C)=O)c1ccccc1)c1ccccc1OC the results were HSF1 inh -63* and HSF-1 act -71.
For O=c1[nH]c(COc2ccc(Cl)cc2Br)nc2ccccc12 the results were HSF1 inh 39 and HSF-1 act 61*.
For CNC(=O)Nc1ccc(C2SCCS2)cc1 the results were HSF1 inh 8, S1P4 ag -1, S1P3 antagonist -6, S1P4 antag -4 and HSF-1 act 31.
S=c1[nH]nc(-c2cccc(Br)c2)o1 was read as HSF1 inh -13, S1P4 ag 0, S1P3 antagonist 30, S1P4 antag -3, Hsp70 activator 0 and HSF-1 act -17.
CC(=O)Nc1cccc(NC(=O)Cc2cccs2)c1 was read as HSF1 inh 1 and HSF-1 act 3.
`COc1ccc(NC(=O)N2CCc3ccccc32)cc1` gave HSF1 inh 25, S1P4 ag 1, S1P4 antag -2, Hsp70 activator -1 and HSF-1 act 65*.
`NCCc1nnc(SCc2ccc(F)cc2)o1` gave HSF1 inh 40, S1P4 ag -2, S1P3 antagonist 6, S1P4 antag 4, Hsp70 activator 0 and HSF-1 act 64*.
For COc1ccc(/C=C/C(=O)c2ccc[nH]2)cc1OC the results were HSF1 inh 33, S1P4 ag 3, S1P4 antag -24, Hsp70 activator 0 and HSF-1 act 62*.
Screening COc1ccc(N2CCN(C(=O)[C@H](Cc3c[nH]c4ccccc34)NC(C)=O)CC2)cc1 returned HSF1 inh 29, S1P4 ag 0, S1P3 antagonist -19, S1P4 antag -1, Hsp70 activator 0 and HSF-1 act 62*.
`CCC(=O)N1CCN(c2ccc(NC(=S)NC(=O)COc3ccccc3)cc2)CC1` gave HSF1 inh -12, S1P4 ag 0, S1P3 antagonist -2, S1P4 antag -4, Hsp70 activator 0 and HSF-1 act -33.
`COC(=O)c1ccc(N=NN2CCCCCC2)cc1` gave HSF1 inh 32, S1P4 ag 0, S1P3 antagonist -3, S1P4 antag -9, Hsp70 activator 0 and HSF-1 act 75*.
Cc1cc(C(C)(C)C)cc(C)c1C[n+]1ccc2ccccc2c1 was read as HSF1 inh -8 and HSF-1 act -12.
c1ccc2c(c1)CCN(c1ncnc3nc[nH]c13)C2 was read as HSF1 inh 1, S1P4 ag 0, S1P3 antagonist 8, S1P4 antag -11, Hsp70 activator 0 and HSF-1 act -1.
`COc1cccc(NS(=O)(=O)c2ccc(OC)c(OC)c2)c1` gave HSF1 inh 3, S1P4 ag 1, S1P3 antagonist 63*, S1P4 antag -19, Hsp70 activator 0 and HSF-1 act 1.
`CCS(=O)(=O)N1Cc2ccccc2CC1C(=O)Nc1nc2ccccc2s1` (stereo not given) gave HSF1 inh -61*, S1P4 ag -2, S1P3 antagonist 4, S1P4 antag -10, Hsp70 activator -1 and HSF-1 act -70.
`COc1ccc(-c2cc(C(=O)O)c(C)o2)cc1OC` gave HSF1 inh -61*, S1P4 ag 0, S1P3 antagonist -2, S1P4 antag -9, Hsp70 activator 0 and HSF-1 act -66.
For O=C(NC1CC1)C1=C[C@H](c2csc3ccccc23)C[C@H](OCc2ccc(CO)cc2)O1 the results were HSF1 inh -4 and HSF-1 act 5.
For COc1ccc(-c2nc3ccc(C)cn3c2NCc2ccc3c(c2)OCO3)cc1 the results were HSF1 inh 14, S1P4 ag 1, S1P3 antagonist -1, S1P4 antag 1, Hsp70 activator 0 and HSF-1 act 60*.
